Assay results published in PubChem BioAssay (NCATS).
Records with an inconclusive call do not appear. The source made the active and inactive calls. The call rests on the fitted dose curve; in most records, active means well fitted curve in the direction sought with a large enough effect; inconclusive means small, poorly fitted or top-dose-only effect, or another doubt; inactive means no such curve, though single readings can be large; an effect the other way counts as inactive or inconclusive.

Experiments:
[1] = tested on: NIH3T3; test: Cytotoxic Profiling of Annotated Libraries Using Quantitative High-Throughput Screening (AID 1296008); settings: Five cell lines viability, CellTiter-Glo ATP luminescence, 48-72 h; max response: active compounds read low; further: nearly all actives have a fitted effect of over 60% in size
Method in brief: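 Compounds were pin-transferred onto cells and incubated 48 or 72 hr at 37 degree Celsius, 95% humidity. CellTiter-Glo was added, plates sat 10 min at room temperature, then ATP-coupled luminescence was imaged as the viability read-out.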

[2] = tested on: HACAT; test: qHTS assay to identify novel small-molecules to repurpose for Merkel cell carcinoma treatment (AID 1296009); settings: MCC and control cell lines, CellTiter-Glo viability, 72 h; at 44.8 µM (top of the series) unless noted; further: nearly all actives have a fitted effect of over 60% in size
Method in brief: (§1)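 Cells exposed to NPC (8-point) and MIPE (11-point) compound dilutions for 72 hr at 37 degree celsius; viability read by CellTiter-Glo luminescence, normalized to no-cell and DMSO in-plate controls.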

[3] = tested on: MCC-13; test: as above; settings: MCC and control cell lines, CellTiter-Glo viability, 72 h; series mostly up to 46 µM
Method in brief: as §1

[4] = tested on: MCC-26; test: as above; settings: MCC and control cell lines, CellTiter-Glo viability, 72 h; series mostly up to 46 µM
Method in brief: as §1

[5] = tested on: MKL-1; test: as above; settings: MCC and control cell lines, CellTiter-Glo viability, 72 h; series mostly up to 46 µM
Method in brief: as §1

[6] = tested on: MKL-2; test: as above; settings: MCC and control cell lines, CellTiter-Glo viability, 72 h; series mostly up to 46 µM
Method in brief: as §1

[7] = tested on: NIH3T3; test: as above; settings: MCC and control cell lines, CellTiter-Glo viability, 72 h; at 44.8 µM (top of the series) unless noted
Method in brief: as §1

[8] = tested on: UISO; test: as above; settings: MCC and control cell lines, CellTiter-Glo viability, 72 h; series mostly up to 46 µM
Method in brief: as §1

[9] = tested on: WaGa; test: as above; settings: MCC and control cell lines, CellTiter-Glo viability, 72 h; series mostly up to 46 µM
Method in brief: as §1

[10] = tested on: C33A; test: Primary qHTS to identify gynecologic anti-cancer compounds using libraries of approved drugs and bioactive compounds (AID 1345084); settings: Gynecologic cancer cell panel viability, ATPlite luminescence, 48 h; series mostly up to 57.5 µM; further: nearly all actives have a fitted effect of over 55% in size
Method in brief: (§2)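 Cells, 1,000 per well, were allowed to settle for 16 h at 37 C before compound addition. Five concentrations were tested for 48 h, and viability was read by ATPlite luminescence after 15 min at room temperature.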

[11] = tested on: CAOV3; test: as above; settings: Gynecologic cancer cell panel viability, ATPlite luminescence, 48 h; series mostly up to 57.5 µM
Method in brief: as §2

[12] = tested on: CASKI; test: as above; settings: Gynecologic cancer cell panel viability, ATPlite luminescence, 48 h; series mostly up to 57.5 µM
Method in brief: as §2

[13] = tested on: Es-2; test: as above; settings: Gynecologic cancer cell panel viability, ATPlite luminescence, 48 h; series mostly up to 57.5 µM
Method in brief: as §2

[14] = tested on: HeLa; test: as above; settings: Gynecologic cancer cell panel viability, ATPlite luminescence, 48 h; series mostly up to 57.5 µM
Method in brief: as §2

[15] = tested on: Hek293T; test: as above; settings: Gynecologic cancer cell panel viability, ATPlite luminescence, 48 h, control line for the selectivity index; series mostly up to 57.5 µM
Method in brief: as §2

[16] = tested on: JEG-3; test: as above; settings: Gynecologic cancer cell panel viability, ATPlite luminescence, 48 h; series mostly up to 57.5 µM
Method in brief: as §2

[17] = tested on: OV90; test: as above; settings: Gynecologic cancer cell panel viability, ATPlite luminescence, 48 h; series mostly up to 57.5 µM
Method in brief: as §2

[18] = tested on: PA-1; test: as above; settings: Gynecologic cancer cell panel viability, ATPlite luminescence, 48 h; series mostly up to 57.5 µM
Method in brief: as §2

[19] = tested on: SKOV3; test: as above; settings: Gynecologic cancer cell panel viability, ATPlite luminescence, 48 h; series mostly up to 57.5 µM
Method in brief: as §2

[20] = tested on: HEK293T; test: qHTS assay to identify novel small-molecules to repurpose for Merkel cell carcinoma treatment (AID 1296009); settings: MCC and control cell lines, CellTiter-Glo viability, 72 h; at 44.8 µM (top of the series) unless noted; further: nearly all actives have a fitted effect of over 60% in size
Method in brief: as §1
On the % scale 0 is the no-effect control and ±100 the full control effect.

CCn1ccc(NS(=O)(=O)c2ccc(N)cc2)nc1=O
inactive: outcome [1] | outcome [2] | Potency [3] | Potency [4] | Potency [5] | Potency [6] | outcome [7] | Potency [8] | Potency [9] | Potency [10] | Potency [11] | Potency [12] | Potency [13] | Potency [14] | Potency [15] | Potency [16] | Potency [17] | Potency [18] | Potency [19]

COc1cc2c(cc1OC)C(=O)CC2
inactive: outcome [1] | outcome [2] | Potency [3] | Potency [4] | Potency [5] | Potency [6] | outcome [7] | Potency [8] | Potency [9] | Potency [10] | Potency [11] | Potency [12] | Potency [13] | Potency [14] | Potency [15] | Potency [16] | Potency [17] | Potency [18] | Potency [19]

CCCCC(O)/C=C(C)/C=C/C=C/C(=O)N1CCCC1=O (centres undefined)
inactive: outcome [1] | outcome [2] | Potency [3] | Potency [4] | Potency [5] | Potency [6] | outcome [7] | Potency [8] | Potency [9] | Potency [10] | Potency [11] | Potency [12] | Potency [13] | Potency [14] | Potency [15] | Potency [16] | Potency [17] | Potency [18]

COc1ccc2nc(SCc3ncc(C)c(OC)c3C)[nH]c2c1
inactive: outcome [1] | outcome [2] | Potency [3] | Potency [4] | Potency [5] | Potency [6] | outcome [7] | Potency [8] | Potency [9] | Potency [10] | Potency [11] | Potency [12] | Potency [13] | Potency [14] | Potency [15] | Potency [16] | Potency [17] | Potency [18] | Potency [19]

Cc1nc([N+](=O)[O-])cn1-c1ccc([N+](=O)[O-])cc1
inactive: outcome [1] | outcome [2] | Potency [3] | Potency [4] | Potency [5] | Potency [6] | outcome [7] | Potency [8] | Potency [9] | Potency [10] | Potency [12] | Potency [13] | Potency [14] | Potency [15] | Potency [16] | Potency [17] | Potency [18]

O=C(c1ccco1)N1CCNCC1
inactive: max response [1] 4.52% | outcome [2] | outcome [20] | Potency [3] | Potency [4] | Potency [5] | Potency [6] | Potency [8] | Potency [9] | Potency [10] | Potency [11] | Potency [12] | Potency [13] | Potency [14] | Potency [15] | Potency [16] | Potency [18] | Potency [19]

COCCc1ccccn1
inactive: outcome [1] | outcome [2] | Potency [3] | Potency [4] | Potency [5] | Potency [6] | outcome [7] | Potency [8] | Potency [9] | Potency [10] | Potency [11] | Potency [12] | Potency [13] | Potency [14] | Potency [15] | Potency [16] | Potency [17] | Potency [18] | Potency [19]

CC(=O)N(CC(O)CO)c1c(I)c(C(=O)NCCO)c(I)c(C(=O)NCC(O)CO)c1I (centres undefined)
inactive: outcome [1] | outcome [2] | Potency [3] | Potency [4] | Potency [5] | Potency [6] | outcome [7] | Potency [8] | Potency [9] | Potency [10] | Potency [11] | Potency [12] | Potency [13] | Potency [14] | Potency [15] | Potency [16] | Potency [17] | Potency [18]

COC(=O)c1cc(Cl)c(NC(C)=O)cc1OC
inactive: outcome [1] | outcome [2] | Potency [3] | Potency [4] | Potency [5] | Potency [6] | outcome [7] | Potency [8] | Potency [9] | Potency [10] | Potency [11] | Potency [12] | Potency [13] | Potency [14] | Potency [15] | Potency [16] | Potency [17] | Potency [18] | Potency [19]

N=C(N)c1ccc(OCCCOc2ccc(C(=N)N)cc2)cc1
inactive: outcome [1] | outcome [2] | Potency [3] | Potency [4] | Potency [5] | Potency [6] | outcome [7] | Potency [8] | Potency [9] | Potency [10] | Potency [11] | Potency [12] | Potency [13] | Potency [14] | Potency [15] | Potency [16] | Potency [17] | Potency [18] | Potency [19]

COC(=O)c1cc(S(N)(=O)=O)ccc1OC
inactive: outcome [1] | outcome [2] | Potency [3] | Potency [4] | Potency [5] | Potency [6] | outcome [7] | Potency [8] | Potency [9] | Potency [10] | Potency [11] | Potency [12] | Potency [13] | Potency [14] | Potency [15] | Potency [16] | Potency [17] | Potency [18] | Potency [19]

COc1ccccc1N1CCN(CCN2C(=O)CC3(CCCC3)CC2=O)CC1
inactive: outcome [1] | outcome [2] | outcome [20] | outcome [7] | Potency [10] | Potency [11] | Potency [12] | Potency [13] | Potency [14] | Potency [15] | Potency [16] | Potency [17] | Potency [18] | Potency [19]

CN1C(=O)CC(C)(c2ccccc2)C1=O (centres undefined)
inactive: outcome [1] | outcome [2] | Potency [3] | Potency [4] | Potency [5] | Potency [6] | outcome [7] | Potency [8] | Potency [9] | Potency [10] | Potency [11] | Potency [12] | Potency [13] | Potency [14] | Potency [15] | Potency [16] | Potency [17] | Potency [18] | Potency [19]

O=C(CCCl)NCc1ccccc1
inactive: outcome [1] | outcome [2] | Potency [3] | Potency [4] | Potency [5] | Potency [6] | outcome [7] | Potency [8] | Potency [9] | Potency [10] | Potency [11] | Potency [12] | Potency [13] | Potency [14] | Potency [15] | Potency [16] | Potency [17] | Potency [18] | Potency [19]

Cc1oc(-c2ccccc2)nc1CCC(=O)c1ccc(CC2SC(=O)NC2=O)cc1 (centres undefined)
inactive: max response [1] -0.446% | outcome [2] | outcome [20] | Potency [3] | Potency [4] | Potency [5] | Potency [6] | Potency [8] | Potency [10] | Potency [11] | Potency [12] | Potency [13] | Potency [14] | Potency [15] | Potency [16] | Potency [17] | Potency [18] | Potency [19]
